Test results as given in the supplement of paper PMC10849652.
Of roughly 8,800 targets only a part is listed; those with a hit were picked by preference. About 0.5% of all pairs of compound and target were hits. Values without a mark were called inactive.

Experiments:
Assay in all cases: log2 fold change, soluble protein after heating vs DMSO (PISA); higher = thermal stabilisation; K562 lysate, 10 uM; active = over 0.2 and 3.5 SD of the protein, either way, in both replicates (recomputed)
lapatinib = compound: CS(=O)(=O)CCNCc1ccc(-c2ccc3ncnc(Nc4ccc(OCc5cccc(F)c5)c(Cl)c4)c3c2)o1 [lapatinib]
Method in brief: (§1)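 Dounce homogenisation of K562 pellets in PBS pH 7.4 with 1 mM MgCl2 produced a crude extract, used at 1 mg/mL protein. Exposure to 10 μM compound lasted 30 min, and aliquots were then heated for 3 min across 48°C-58°C, pooled and brought to 0.5% NP-40 at 4°C. The supernatant after 21,000xg for 90 min was quantified by TMTpro 16plex LC-MS/MS with channel sums equalised. Duplicate values are given as log-two fold change in thermal stability relative to solvent controls.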

pictilisib = compound: CS(=O)(=O)N1CCN(Cc2cc3nc(-c4cccc5[nH]ncc45)nc(N4CCOCC4)c3s2)CC1 [pictilisib]
Method in brief: as §1

crizotinib = compound: C[C@@H](Oc1cc(-c2cnn(C3CCNCC3)c2)cnc1N)c1c(Cl)ccc(F)c1Cl [crizotinib]
Method in brief: as §1

[1] = compound: C[C@H](C1=CC=C(C=C1)C(=O)NC2=C3C=CNC3=NC=C2)N
Method in brief: as §1

duvelisib = compound: C[C@H](Nc1ncnc2nc[nH]c12)c1cc2cccc(Cl)c2c(=O)n1-c1ccccc1 [duvelisib]
Method in brief: as §1

gandotinib = compound: Cc1cc(Nc2cc(CN3CCOCC3)c3nc(C)c(Cc4ccc(Cl)cc4F)n3n2)n[nH]1 [gandotinib]
Method in brief: as §1

tozasertib = compound: Cc1cc(Nc2cc(N3CCN(C)CC3)nc(Sc3ccc(NC(=O)C4CC4)cc3)n2)n[nH]1 [tozasertib]
Method in brief: as §1

doramapimod = compound: Cc1ccc(-n2nc(C(C)(C)C)cc2NC(=O)Nc2ccc(OCCN3CCOCC3)c3ccccc23)cc1 [doramapimod]
Method in brief: as §1

bafetinib = compound: Cc1ccc(NC(=O)c2ccc(CN3CC[C@H](N(C)C)C3)c(C(F)(F)F)c2)cc1Nc1nccc(-c2cncnc2)n1 [bafetinib]
Method in brief: as §1

[2] = compound: Cc1cccc(CC(=O)N2CCc3c2ccc(-c2cn(C)c4ncnc(N)c24)c3F)n1
Method in brief: as §1

UniProt Q13322, sequence (Q13322 whole entry, looked up): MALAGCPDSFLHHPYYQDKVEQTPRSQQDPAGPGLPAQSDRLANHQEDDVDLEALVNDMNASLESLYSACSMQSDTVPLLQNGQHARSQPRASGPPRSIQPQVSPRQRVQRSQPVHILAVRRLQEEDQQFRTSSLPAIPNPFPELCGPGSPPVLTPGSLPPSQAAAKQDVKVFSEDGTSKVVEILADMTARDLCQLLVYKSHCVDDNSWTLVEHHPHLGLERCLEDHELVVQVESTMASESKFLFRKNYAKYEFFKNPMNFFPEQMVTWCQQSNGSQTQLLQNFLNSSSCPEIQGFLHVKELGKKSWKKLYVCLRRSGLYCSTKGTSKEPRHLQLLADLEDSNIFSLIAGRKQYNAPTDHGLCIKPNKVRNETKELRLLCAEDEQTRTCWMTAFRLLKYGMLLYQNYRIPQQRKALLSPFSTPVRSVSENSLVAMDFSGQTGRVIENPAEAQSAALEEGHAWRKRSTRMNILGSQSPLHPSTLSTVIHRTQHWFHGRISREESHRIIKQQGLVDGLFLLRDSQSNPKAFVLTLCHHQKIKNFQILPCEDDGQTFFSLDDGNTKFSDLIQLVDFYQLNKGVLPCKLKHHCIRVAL
UniProt P55084, sequence (P55084 whole entry, looked up): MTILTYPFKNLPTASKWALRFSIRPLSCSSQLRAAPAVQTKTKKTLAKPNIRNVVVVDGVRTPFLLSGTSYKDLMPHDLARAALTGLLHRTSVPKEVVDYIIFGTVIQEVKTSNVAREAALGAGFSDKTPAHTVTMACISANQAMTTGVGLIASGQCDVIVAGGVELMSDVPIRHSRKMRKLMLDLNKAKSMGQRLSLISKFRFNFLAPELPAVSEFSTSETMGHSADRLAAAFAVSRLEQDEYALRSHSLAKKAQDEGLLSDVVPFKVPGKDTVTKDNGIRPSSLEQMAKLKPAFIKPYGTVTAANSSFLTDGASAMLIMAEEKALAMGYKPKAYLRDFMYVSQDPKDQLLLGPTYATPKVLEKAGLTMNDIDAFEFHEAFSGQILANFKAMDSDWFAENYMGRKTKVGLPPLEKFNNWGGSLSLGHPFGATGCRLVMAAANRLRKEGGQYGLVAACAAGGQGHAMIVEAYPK
UniProt Q6AI08, sequence (Q6AI08 whole entry, looked up): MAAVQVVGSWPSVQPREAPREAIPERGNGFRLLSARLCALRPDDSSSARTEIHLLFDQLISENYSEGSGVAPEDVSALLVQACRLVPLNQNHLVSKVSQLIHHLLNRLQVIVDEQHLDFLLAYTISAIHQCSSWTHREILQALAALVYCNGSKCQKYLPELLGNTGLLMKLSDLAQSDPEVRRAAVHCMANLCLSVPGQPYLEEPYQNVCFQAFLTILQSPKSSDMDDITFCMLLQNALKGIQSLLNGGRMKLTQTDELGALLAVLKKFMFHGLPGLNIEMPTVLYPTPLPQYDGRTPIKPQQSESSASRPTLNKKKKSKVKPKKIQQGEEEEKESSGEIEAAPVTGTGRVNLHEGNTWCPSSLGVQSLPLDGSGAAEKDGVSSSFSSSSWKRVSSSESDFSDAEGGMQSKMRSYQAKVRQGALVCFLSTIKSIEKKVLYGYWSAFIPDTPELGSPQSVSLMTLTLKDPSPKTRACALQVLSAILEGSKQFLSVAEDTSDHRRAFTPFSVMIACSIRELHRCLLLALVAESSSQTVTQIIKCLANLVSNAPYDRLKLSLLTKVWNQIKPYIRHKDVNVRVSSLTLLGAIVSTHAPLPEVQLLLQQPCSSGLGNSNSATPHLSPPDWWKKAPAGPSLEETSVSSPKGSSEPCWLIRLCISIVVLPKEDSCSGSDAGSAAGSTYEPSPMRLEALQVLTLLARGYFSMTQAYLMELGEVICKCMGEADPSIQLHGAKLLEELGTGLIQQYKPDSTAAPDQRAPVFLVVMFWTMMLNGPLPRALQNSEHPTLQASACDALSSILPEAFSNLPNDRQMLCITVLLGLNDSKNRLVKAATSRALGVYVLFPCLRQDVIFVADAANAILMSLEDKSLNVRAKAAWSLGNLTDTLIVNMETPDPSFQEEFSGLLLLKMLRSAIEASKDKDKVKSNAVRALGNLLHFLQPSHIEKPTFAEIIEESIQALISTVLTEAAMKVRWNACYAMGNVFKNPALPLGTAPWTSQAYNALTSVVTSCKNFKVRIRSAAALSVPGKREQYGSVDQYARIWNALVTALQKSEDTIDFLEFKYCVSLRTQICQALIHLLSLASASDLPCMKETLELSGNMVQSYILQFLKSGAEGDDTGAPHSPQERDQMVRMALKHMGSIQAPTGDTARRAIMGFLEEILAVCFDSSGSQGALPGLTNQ
UniProt Q01581, sequence (Q01581 whole entry, looked up): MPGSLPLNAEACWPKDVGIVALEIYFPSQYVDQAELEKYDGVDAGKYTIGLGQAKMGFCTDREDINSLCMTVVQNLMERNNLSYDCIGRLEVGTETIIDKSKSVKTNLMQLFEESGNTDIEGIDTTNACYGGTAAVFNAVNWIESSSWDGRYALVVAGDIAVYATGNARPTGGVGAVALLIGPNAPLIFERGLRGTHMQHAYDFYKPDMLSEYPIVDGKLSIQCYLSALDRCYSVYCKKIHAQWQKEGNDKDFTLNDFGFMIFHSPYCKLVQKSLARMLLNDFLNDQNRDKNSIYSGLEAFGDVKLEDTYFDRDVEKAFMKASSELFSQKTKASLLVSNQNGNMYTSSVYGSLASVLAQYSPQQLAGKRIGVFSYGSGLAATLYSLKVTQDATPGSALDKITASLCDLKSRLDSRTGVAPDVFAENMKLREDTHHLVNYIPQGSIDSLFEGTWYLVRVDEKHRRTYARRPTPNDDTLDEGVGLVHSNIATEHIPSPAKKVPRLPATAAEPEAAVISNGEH
UniProt P23677, sequence (P23677 whole entry, looked up): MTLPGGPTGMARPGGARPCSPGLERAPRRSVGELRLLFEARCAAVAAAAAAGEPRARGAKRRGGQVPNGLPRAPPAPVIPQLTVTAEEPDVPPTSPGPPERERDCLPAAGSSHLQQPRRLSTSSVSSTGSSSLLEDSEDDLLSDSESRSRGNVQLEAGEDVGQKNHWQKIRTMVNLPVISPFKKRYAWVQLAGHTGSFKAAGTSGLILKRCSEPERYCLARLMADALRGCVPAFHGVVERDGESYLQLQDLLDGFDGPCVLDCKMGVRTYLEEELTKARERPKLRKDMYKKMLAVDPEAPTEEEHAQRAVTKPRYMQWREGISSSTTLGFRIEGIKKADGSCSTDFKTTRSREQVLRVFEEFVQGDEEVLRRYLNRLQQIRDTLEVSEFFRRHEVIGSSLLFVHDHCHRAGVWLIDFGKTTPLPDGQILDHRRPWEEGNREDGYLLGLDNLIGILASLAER
UniProt Q01628, sequence (Q01628 whole entry, looked up): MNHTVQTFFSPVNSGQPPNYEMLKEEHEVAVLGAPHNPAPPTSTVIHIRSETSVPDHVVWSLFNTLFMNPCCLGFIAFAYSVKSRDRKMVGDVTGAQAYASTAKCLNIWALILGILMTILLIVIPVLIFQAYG
UniProt O75367, sequence (O75367 whole entry, looked up): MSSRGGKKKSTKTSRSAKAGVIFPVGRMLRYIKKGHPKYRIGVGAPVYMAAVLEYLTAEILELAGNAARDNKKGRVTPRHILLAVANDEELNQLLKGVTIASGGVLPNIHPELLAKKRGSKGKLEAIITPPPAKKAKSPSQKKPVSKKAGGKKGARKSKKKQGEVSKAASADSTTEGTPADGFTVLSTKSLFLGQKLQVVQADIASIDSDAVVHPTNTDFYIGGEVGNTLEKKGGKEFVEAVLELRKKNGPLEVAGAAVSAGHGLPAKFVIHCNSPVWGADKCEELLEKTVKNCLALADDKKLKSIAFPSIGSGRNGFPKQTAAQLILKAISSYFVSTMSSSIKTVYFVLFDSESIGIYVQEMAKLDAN
UniProt Q58FG1, sequence (Q58FG1 whole entry, looked up): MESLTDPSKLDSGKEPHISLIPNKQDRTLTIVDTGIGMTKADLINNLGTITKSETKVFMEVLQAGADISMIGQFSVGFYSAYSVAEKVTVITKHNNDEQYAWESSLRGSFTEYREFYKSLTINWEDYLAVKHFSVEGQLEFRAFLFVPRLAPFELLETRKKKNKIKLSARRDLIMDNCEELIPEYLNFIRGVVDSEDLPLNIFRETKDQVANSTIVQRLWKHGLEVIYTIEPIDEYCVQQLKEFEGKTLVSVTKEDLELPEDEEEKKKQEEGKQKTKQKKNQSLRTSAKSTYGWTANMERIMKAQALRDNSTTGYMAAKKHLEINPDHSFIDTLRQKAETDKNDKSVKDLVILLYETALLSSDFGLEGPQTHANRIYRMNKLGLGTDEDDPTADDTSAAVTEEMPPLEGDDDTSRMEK
UniProt Q9HAV0, sequence (Q9HAV0 whole entry, looked up): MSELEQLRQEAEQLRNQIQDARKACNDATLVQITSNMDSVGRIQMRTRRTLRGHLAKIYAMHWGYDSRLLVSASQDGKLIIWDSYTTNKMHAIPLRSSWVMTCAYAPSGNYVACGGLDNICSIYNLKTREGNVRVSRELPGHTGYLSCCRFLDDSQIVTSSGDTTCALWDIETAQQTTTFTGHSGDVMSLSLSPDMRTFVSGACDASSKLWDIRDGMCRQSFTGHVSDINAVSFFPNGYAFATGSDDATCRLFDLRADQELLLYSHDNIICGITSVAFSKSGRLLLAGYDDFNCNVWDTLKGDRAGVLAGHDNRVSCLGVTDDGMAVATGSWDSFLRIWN
UniProt P36969, sequence (P36969 whole entry, looked up): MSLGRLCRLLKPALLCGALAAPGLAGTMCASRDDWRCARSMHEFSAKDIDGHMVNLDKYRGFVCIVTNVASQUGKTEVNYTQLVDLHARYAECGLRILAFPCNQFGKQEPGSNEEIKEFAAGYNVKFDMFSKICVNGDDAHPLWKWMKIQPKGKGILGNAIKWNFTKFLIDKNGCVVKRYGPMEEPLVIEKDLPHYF
UniProt P09429, sequence (P09429 whole entry, looked up): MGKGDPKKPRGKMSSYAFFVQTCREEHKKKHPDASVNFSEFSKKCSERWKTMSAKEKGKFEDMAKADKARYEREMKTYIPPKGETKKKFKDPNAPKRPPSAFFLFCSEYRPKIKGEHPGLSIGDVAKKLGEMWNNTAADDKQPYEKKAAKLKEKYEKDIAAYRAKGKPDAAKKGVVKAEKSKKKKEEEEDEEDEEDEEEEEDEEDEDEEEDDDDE

| Target | log2 fold change (lapatinib) | log2 fold change (pictilisib) | log2 fold change (crizotinib) | log2 fold change [1] | log2 fold change (duvelisib) | log2 fold change (gandotinib) | log2 fold change (tozasertib) | log2 fold change (doramapimod) | log2 fold change (bafetinib) | log2 fold change [2] |
| --- | --- | --- | --- | --- | --- | --- | --- | --- | --- | --- |
| KDM5C (UniProt P41229) | -0.085 | -0.071 | -0.043 | 0.034 | -0.001 | -0.135 | 0.016 | 0.04 | -0.061 | 0.001 |
| GLYR1 (UniProt Q49A26) | 0.053 | 0.045 | -0.058 | 0.019 | -0.079 | 0.045 | -0.044 | 0.11 | -0.042 | -0.04 |
| HSP90AA4P (UniProt Q58FG1) | -0.035 | -0.129 | -0.032 | -0.464 (active) | 0.011 | 0.042 | 0.08 | -0.034 | -0.235 | 0.128 |
| GYPA (UniProt P02724) | 0.074 | -0.01 | 0.017 | 0.528 (active) | 0.013 | -0.197 | -0.02 | -0.033 | 0.229 | -0.234 |
| HEATR6 (UniProt Q6AI08) | -0.014 | -0.033 | -0.112 | -0.037 | 0.084 | 0.003 | -0.003 | -0.011 | 0.054 | 0.045 |
| HDLBP, A0A024R4E5 | 0.005 | -0.017 | -0.028 | 0.002 | -0.003 | -0.03 | 0.006 | 0.018 | -0.049 | 0.013 |
| H2AFY (UniProt O75367) | -0.021 | 0.036 | 0.051 | -0.135 | 0.01 | 0.084 | -0.108 | -0.138 | -0.011 | 0.049 |
| IMPDH2 (UniProt H0Y4R1) | 0.074 | -0.133 | 0.19 | -0.056 | 0.011 | 0.16 | -0.028 | 0.028 | 0.022 | 0.065 |
| HSD17B12 (UniProt Q53GQ0) | 0.31 (active) | -0.034 | -0.025 | -0.158 | -0.08 | 0.41 (active) | 0.011 | 0.047 | -0.019 | 0.149 |
| HMGCS1 (UniProt Q01581) | 0.077 | 0.018 | 0.001 | -0.031 | 0.003 | 0.006 | -0.006 | 0.036 | 0.013 | -0.004 |
| GOLGA1 (UniProt Q92805) | -0.406 (active) | 0.007 | 0.012 | 0.056 | -0.101 | 0.024 | -0.087 | 0.001 | -0.066 | -0.025 |
| ITPKA (UniProt P23677) | -0.043 | -0.055 | -0.012 | -0.012 | -0.038 | -0.012 | 0.051 | 0.016 | -0.043 | 0.051 |
| INPP4A (UniProt Q96PE3) | -0.028 | -0.116 | -0.024 | -0.086 | 0.025 | 0.003 | 0.065 | 0.014 | 0.132 | 0.128 |
| HEATR3 (UniProt Q7Z4Q2) | -0.003 | 0 | -0.074 | -0.006 | -0.005 | -0.078 | -0.021 | 0.027 | -0.064 | 0.031 |
| HADHB (UniProt P55084) | 0.1 | 0.067 | 0.073 | -0.041 | 0.037 | 0.138 | 0.016 | 0.218 | 0.014 | -0.093 |
| IGF2BP2 isoform 6 (UniProt Q9Y6M1) | 0.084 | – | – | – | – | – | – | – | – | – |

| Target | log2 fold change (lapatinib) | log2 fold change (pictilisib) | log2 fold change (crizotinib) | log2 fold change [1] | log2 fold change (duvelisib) | log2 fold change (gandotinib) | log2 fold change (tozasertib) | log2 fold change (doramapimod) | log2 fold change (bafetinib) | log2 fold change [2] |
| --- | --- | --- | --- | --- | --- | --- | --- | --- | --- | --- |
| GPX4 (UniProt P36969) | -0.037 | -0.03 | -0.01 | 0.041 | -0.008 | -0.065 | 0 | -0.001 | -0.033 | -0.051 |
| IFITM3 (UniProt Q01628) | -0.123 | -0.067 | -0.089 | -0.103 | -0.005 | 0.035 | -0.153 | -0.034 | 0.09 | -0.022 |
| HDAC3 (UniProt E7ESJ6) | -0.073 | – | – | – | – | – | – | – | – | – |
| GNB4 (UniProt Q9HAV0) | 0.031 | -0.031 | 0.106 | -0.058 | 0.015 | 0.094 | -0.028 | 0.171 | -0.033 | 0.074 |
| KIAA0930 isoform 2 (UniProt Q6ICG6) | -0.068 | 0.016 | -0.067 | -0.121 | -0.037 | 0.055 | -0.015 | 0.055 | -0.051 | 0.191 |
| IRAK1 (UniProt P51617) | 0.023 | -0.008 | 0.799 (active) | -0.111 | -0.169 | 0.26 | -0.116 | 0.172 | -0.036 | 0.168 |
| HNRNPD isoform 2 (UniProt Q14103) | 0.047 | 0.043 | 0.034 | 0.559 (active) | 0.015 | -0.085 | 0.004 | -0.023 | 0.095 | -0.108 |
| HNRNPUL2 (UniProt Q1KMD3) | -0.037 | -0.028 | -0.033 | -0.002 | 0.012 | -0.005 | 0.009 | -0.008 | -0.009 | 0.043 |
| GTF2A1 (UniProt P52655) | 0.034 | 0.011 | 0.055 | 0.327 (active) | 0.009 | -0.141 | 0.064 | 0.028 | 0.026 | -0.111 |
| IARS (UniProt P41252) | -0.032 | -0.006 | -0.045 | 0.059 | -0.001 | -0.13 | 0.013 | 0.016 | -0.015 | -0.041 |
| HMGN5 (UniProt P82970) | -0.058 | 0.032 | 0.046 | 0.239 | 0.018 | -0.081 | 0.02 | -0.066 | 0.013 | -0.184 |
| GRB10 (UniProt Q13322) | -0.029 | -0.034 | -0.028 | -0.125 | 0.029 | 0.016 | -0.06 | 0.021 | -0.049 | 0.099 |
| HMGB1 (UniProt P09429) | 0.017 | 0.02 | -0.024 | 0.304 (active) | 0.028 | -0.097 | 0.03 | -0.014 | 0.079 | -0.154 |
| HMGN4 (UniProt O00479) | 0.038 | -0.044 | 0.047 | 1.19 (active) | -0.074 | -0.421 | 0.078 | -0.163 | 0.6 | -0.551 |
| INTS5 (UniProt Q6P9B9) | -0.688 | 0.018 | -0.082 | 0.048 | -0.022 | -0.235 | 0.009 | -0.002 | -0.092 | 0.054 |
